Source: PubChem BioAssay
FLuc counter = qHTS profiling assay for firefly luciferase inhibitor/activator using purifed enzyme and Km concentrations of substrates (counterscreen for miR-21 project); AID 588342, 2011; Luciferin 4-monooxygenase (Photinus pyralis), P08659; Potency, µM (titrated, usually from 57.5 µM), for the others: at the top dose activity change, negative = inhibition, most hits filed as inhibitors; hit rate 6.9% among 360,000; purified FLuc, Km substrates, luminescence inhibition;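 further: plate controls were vehicle for no effect and reference inhibitor for full effect; nearly all actives have a fitted effect of over 55% in size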
Target sequence (P08659 whole entry, looked up): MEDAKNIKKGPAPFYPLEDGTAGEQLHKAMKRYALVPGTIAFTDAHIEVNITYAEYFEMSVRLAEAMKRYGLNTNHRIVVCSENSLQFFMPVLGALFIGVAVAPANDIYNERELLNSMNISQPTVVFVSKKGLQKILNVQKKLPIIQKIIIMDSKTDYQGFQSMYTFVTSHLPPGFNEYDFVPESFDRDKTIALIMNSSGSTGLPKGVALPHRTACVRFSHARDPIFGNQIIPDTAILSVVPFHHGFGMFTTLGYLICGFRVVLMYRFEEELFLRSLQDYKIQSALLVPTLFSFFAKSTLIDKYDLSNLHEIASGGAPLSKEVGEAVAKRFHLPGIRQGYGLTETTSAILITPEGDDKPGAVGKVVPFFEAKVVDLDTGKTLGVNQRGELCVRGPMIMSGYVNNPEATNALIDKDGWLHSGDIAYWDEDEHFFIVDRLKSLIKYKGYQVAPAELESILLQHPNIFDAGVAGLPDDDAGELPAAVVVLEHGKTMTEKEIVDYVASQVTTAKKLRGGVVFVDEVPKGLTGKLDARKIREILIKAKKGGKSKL
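Biochemical qHTS of compounds, final roughly 60 µM downward over six points, against 10 nM purified firefly luciferase using Km concentrations of substrates (10 uM D-luciferin, 10 uM ATP) in Tris acetate pH 7.5 buffer; luminescence output.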
KinaseGlo FLuc = Counterscreen for Luciferase (Kinase-Glo TM) Inhibition. Kinase-Glo luciferase, ATP luminescence, 8 min. Luciferin 4-monooxygenase (Photuris pensylvanica), Q27757. hit rate 0.28% among 200,000. Potency, µM (series often up to 38.3 µM), for inactives: top-dose activity change, negative = inhibition, usual class: inhibitors. AID 1379, 2008; further: on the % scale 0 is the no-effect control and ±100 the full control effect; nearly all actives have a fitted effect of over 60% in size
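Inhibition of Kinase-Glo luciferase light generation was assessed at 10 uM ATP in pH 7.2 imidazole buffer, with luminescence measured after eight minutes at ambient temperature.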
SMN2 splice enh = qHTS Assay for Enhancers of SMN2 Splice Variant Expression; HEK293 SMN2-luciferase splicing reporter, luminescence, 30-36 h; Potency, µM (doses to about 46.1 µM), without a hit: at the top dose activity change, positive = activation, usual class: activators; hit rate 2.8% among 210,000; further: % of control where 0% means no effect; nearly all actives have a fitted effect of over 55% in size
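qHTS luciferase splicing reporter: luminescence rises when SMN2 exon 7 is included in transfected HEK293 cells. Compound exposure lasted 30-36 h at 37C, with 4.5 mM final sodium butyrate as control, followed by a ONE-Glo read.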
ELG1 genotoxic = qHTS screen for small molecules that induce genotoxicity in human embryonic kidney (HEK293T) cells expressing luciferase-tagged ELG1; HEK293T ELG1-luciferase reporter, luminescence, 16 h; Potency, µM (top dose mostly 46 µM), inactives show at the top dose activity change, positive = activation, usual class: activators; hit rate 1.3% among 330,000; further: % of control where 0% means no effect; nearly all actives have a fitted effect of over 60% in size
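HEK293T cells expressing luciferase-tagged ELG1 were exposed to compound or DMSO vehicle for 16 hr at 37 °C and 5% CO2. Luciferase activity was then measured with ONE-Glo after 30 min at room temperature.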
NPC1 promoter act = qHTS Assay for NPC1 Promoter Activators. Huh7 NPC1 promoter luciferase reporter, 24 h. Potency, µM (top dose mostly 9.22 µM), inactives show top-dose activation, most hits filed as activators. hit rate 2.4% among 320,000. AID 485313, 2010; further: % of control where 0% means no effect; nearly all actives have a fitted effect of over 60% in size
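Huh7 cells stably carrying NPC1 promoter–luciferase, plated in Opti-MEM with 10% FBS for 2 h, were exposed to compound in DMSO for 24 h at 37 °C; luciferase reagent was added for 10 min and luminescence read.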
Rab9 prom act = qHTS Assay for Rab9 Promoter Activators. Huh7 Rab9 promoter-luciferase reporter, luminescence, 24 h. Potency, µM (series often up to 9.22 µM), for the others: at the highest dose activation, negative = inhibition, hits mostly activators. hit rate 2.8% among 320,000. AID 485297, 2010; further: % of control where 0% means no effect; nearly all actives have a fitted effect of over 60% in size
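Quantitative HTS format; Huh7 Rab9-luciferase reporter cells (1500/well) receive compound 2 h post-plating, incubate 24 h at 37 °C, then get luciferase reagent for 10 min before luminescence reading.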
* hit, by the source's call; ? = inconclusive; . = no result shown; [ ] = another dose, or the depositor's remark. In the library only some 7.3% were active in any assay of this set; here they are far more common. The call rests on the fitted dose curve; in most records, active means well fitted curve in the direction sought with a large enough effect; inconclusive means small, poorly fitted or top-dose-only effect, or another doubt; inactive means no such curve, though single readings can be large; an effect the other way counts as inactive or inconclusive. Potency means the concentration at half of the fitted maximal effect.

SMILES	FLuc counter	KinaseGlo FLuc	SMN2 splice enh	ELG1 genotoxic	NPC1 promoter act	Rab9 prom act
O=[N+]([O-])c1cc(Br)c(OCc2nnc(-c3ccccc3)o2)c(Br)c1	?	2%	-9%	-7%	0%	3%
Cc1ccc(-c2cnn(-c3ccccc3)c2N)cc1	1.3µM*	.	.	?	0.45µM*	1.1µM*
COc1ccc(/C=C/C(=O)OCC(=O)Nc2ccc3c(c2)OCO3)cc1	0%	.	.	0%	1%	-6%
COc1ccc(NC(=O)c2ccc3ncsc3c2)cc1	8.5µM*	.	.	?	3.2µM*	1.4µM*
Cc1ccc2oc(=O)c3cnn(CC(=O)N4CCN(c5ccccc5F)CC4)c3c2c1	3%	.	5%	.	.	.
CCC(C)C(NC(=O)c1ccc(Cl)cc1)C(=O)O (centres undefined)	3%[2.3 µM]	8%	.	0%	2%	2%
COc1ccc(-c2cn3c(n2)sc2cc(C(=O)Nc4ccc(F)cc4Cl)ccc23)cc1	19µM*	.	?	.	.	.
COc1ccc(/C=C2\SC(=S)N(CCC(=O)NCCCn3ccnc3)C2=O)cc1	19µM*	.	.	0%	1%	-7%
O=C(CNC(=O)c1cccs1)c1ccc(Cl)cc1	6µM*	.	.	?	1.1µM*	0.5µM*
Brc1ccc(-c2csc(N3CCCCCC3)n2)cc1	8.5µM*	.	.	7%	-8%	-15%
CCCC(=O)Nc1ccc2nc(SCC(=O)Nc3ccc(N4CCOCC4)c(Cl)c3)sc2c1	3.8µM*	-1%	-10%	-12%	4µM*	29%
CC(=O)Nc1cc(Cl)c(N=Cc2ccc(O)cc2O)cc1Cl	5%	2%	14%	3%	3%	0%
CCOC(=O)c1scc(-c2ccc(C)cc2)c1S(=O)(=O)Nc1ccc(OC)c(Cl)c1	-10%	.	.	.	.	.
N#Cc1c(N2C(=O)Nc3ccccc3N2O)sc2c1CCCC2	13µM*	2%	-7%	11%	18%	8%
Cc1ccccc1NC(=O)c1c(NC(=O)Cc2ccccc2)sc2c1CCC2	-8%	.	-2%	.	.	.
COc1cc(OC)c(NC(=O)N2CCc3c(sc4c3CCCC4)C2c2ccccc2)cc1Cl (centres undefined)	2%	.	.	.	.	.
Cn1ncc([N+](=O)[O-])c1C(=O)Nc1ccc(Cl)cc1	1%	.	.	-3%	-3%	6%
COc1cccc(/C=C/C(=O)OCC(=O)Nc2ccc(Cl)c(S(=O)(=O)N(C)C)c2)c1	11µM*	0%	-1%	0%	-1%	-5%
Cn1c(SCCOc2ccccc2Cl)nnc1-c1cccs1	?	6%	-5%	6%	-1%	3%
COc1ccc(/C=N/NC(=O)c2cccc(NC(=O)c3ccccc3Cl)c2)c(OC)c1	4.3µM*	1%	-28%	14%	10%	2%
OCc1nc2ccccc2n1CCCOc1ccccc1	11µM*	0%	11µM*	?	?	?
COC(=O)C1=C(C(=O)OC)[C@@H]2Nc3ccccc3[C@@]23C[C@@H](C(=O)OC)N(S(=O)(=O)c2c(C)noc2C)C3=N1	.	-7%[7.66 µM]	1%[9.22 µM]	.	.	.
COc1cccc(CN(C)C(=O)c2ccc(COc3ccc(Cl)cc3)cc2)c1OC	13µM*	.	.	?	?	29%
O=C(OCC(=O)N1CCC(Cc2ccccc2)CC1)c1ccc[nH]c1=O	1%	-1%	-18%	-1%	0%	1%
COC(=O)c1ccc(NC(=O)CN2C(=O)c3ccccc3S2(=O)=O)cc1	-2%	.	.	0%	1%	0%
SMILES	FLuc counter	KinaseGlo FLuc	SMN2 splice enh	ELG1 genotoxic	NPC1 promoter act	Rab9 prom act
CC(C)(C)C(=O)NCCc1csc2nc(-c3ccc(F)cc3)nn12	3%	.	.	.	.	.
COc1ccc(Cl)cc1NC(=O)c1c(NCc2ccc(C)o2)sc2c1CCC(C)C2 (centres undefined)	-7%	.	.	.	.	.
CC1CCN(c2nc(-c3ccncc3)nc3ccccc23)CC1	2%	-3%	0%	-6%	-3%	-3%
COc1ccc(C(=O)OCc2csc(C)n2)c(O)c1	15µM*	1%	2%	?	?	?
O=C(Nc1ccc(S(=O)(=O)NCc2ccccc2)cc1)Nc1ccc2c(c1)OCO2	21µM*	0%	?	?	30%	27%
COc1cccc(NC(=O)CSc2nc(C)c(Cc3ccccc3)c(=O)[nH]2)c1	?	.	-4%	.	.	.
Cc1ccc(NC(=O)C2COc3ccccc3O2)cc1C (centres undefined)	19µM*	.	.	?	2.5µM*	?
Cc1cc(O)c(C(=O)Cc2csc(C)n2)c(O)c1	27µM*	-2%	?	?	?	4µM*
Cn1c(SCC(=O)Nc2ccc(N3CCOCC3)cc2)nnc1-c1ccccc1	17µM*	1%	41%	8%	2%	4%
Cc1ccc(SCc2nc(-c3ccccn3)no2)cc1	4%[2.3 µM]	3%	?	?	?	?
O=C(O)c1ccc(N/N=C/c2ccc(OC(=O)c3cccc(Cl)c3)cc2)cc1	19µM*	.	.	-4%	?	?
COc1cccc(NC(=O)c2ccc(NC(=O)C(C)(C)C)cc2)c1	9.5µM*	-4%	13µM*	14%	?	?
O=C(Nc1ccc(F)cc1)c1ccccc1	24µM*	-6%	19%	?	?	?
CCCN1CCN(C(=O)c2cc3c(s2)-c2ccccc2OC3)CC1	7.6µM*	.	.	15µM*	?	4µM*
COc1ccc2nc(N3C(=O)/C(=C/c4ccc(Cl)cc4)NC3=S)sc2c1	17µM*	-1%	-9%	-7%	1%	2%
O=C(c1cccc(F)c1)N1CCc2ccccc2C1	?	5%	?	12%	2%	18%
COc1cccc(NC(=O)Cn2c(=O)n(CCCCC(=O)NCc3ccc4c(c3)OCO4)c(=O)c3ccccc32)c1	3%	.	-17%	.	.	.
O=c1c2oc3ccccc3c2n(Cc2ccc(Cl)cc2)c(=O)n1Cc1ccccc1	-2%	.	.	.	.	.
Cc1ccc(CNc2ccc(N3CCOCC3)cc2)cc1	8.5µM*	.	.	?	4µM*	2.8µM*
CCOc1cc(C2NC(=O)c3c(sc4c3CCN(C)C4)N2)ccc1OC(=O)c1ccc(F)cc1 (centres undefined)	-2%	.	-11%	.	.	.
Brc1ccc(-c2nnc(-c3ccco3)o2)cc1	8.5µM*	-7%	.	?	3.2µM*	4µM*
COc1ccccc1CN(C)C(=O)c1ccc(COc2ccccc2)cc1	-1%	.	.	-8%	2%	-1%
